From PubChem BioAssay
D1 ag – Allosteric Agonists of the Human D1 Dopamine Receptor: qHTS; HEK293 T-REx D1 cells, calcium flux, agonist mode; activation, % at 2 µM; 360,000 compounds, 1% hits; note: 0% is about no effect
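Tetracycline-induced HEK293 TREx D1 cells, force-coupled to calcium signalling, were dye-loaded with a no-wash calcium kit. Compound was pin-added after a 10 s baseline. Fluorescence was read kinetically at 1 cycle/s for 180 s, with calcium rises flagged as agonism.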
TRHR agonist – qHTS for Small Molecule Agonists and Allosteric Enhancers of Human TRH Receptor: Primary Screen for Agonists; 360,000 compounds, 0.18% hits; TRHR cells, calcium flux fluo-8, FDSS agonist mode; activation, % at 2 µM; AID 493084, 2011; note: 0% is about no effect
Target sequence (P34981 whole entry, looked up): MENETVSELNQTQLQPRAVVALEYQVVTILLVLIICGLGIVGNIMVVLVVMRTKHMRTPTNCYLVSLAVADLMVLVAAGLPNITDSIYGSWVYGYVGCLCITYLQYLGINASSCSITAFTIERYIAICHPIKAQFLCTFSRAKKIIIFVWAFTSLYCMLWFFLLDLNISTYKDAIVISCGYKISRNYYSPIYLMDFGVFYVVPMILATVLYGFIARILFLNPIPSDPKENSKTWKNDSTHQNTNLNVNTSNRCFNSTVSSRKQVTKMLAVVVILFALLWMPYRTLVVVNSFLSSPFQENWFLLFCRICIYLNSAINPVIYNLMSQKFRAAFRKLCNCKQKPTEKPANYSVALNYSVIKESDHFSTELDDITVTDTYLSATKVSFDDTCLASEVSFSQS
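Agonist-mode FDSS calcium read (Ex 480/Em 530, 1 s cycles) in 1536-well TRHR cells with fluo-8 dye, after 10-cycle baseline and 23 nL compound addition; TRH at EC20 (10 nM final) added afterwards for the enhancer phase.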
D1 antagonist – Antagonist of Human D 1 Dopamine Receptor: qHTS; activity change, negative = inhibition, % at 10 µM; HEK293 TREx D1 cells, calcium flux, dopamine EC80; active compounds read low; 360,000 compounds, 3.2% hits; AID 504652, 2011; in the data active = activity change below about -30%; note: % is set by controls: 0 for no effect and ±100 for the full control effect
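Kinetic fluorescence of a calcium dye serves as the read-out. D1-expressing Hek293 Trex cells, induced overnight at 30 C, are exposed to compound for 180 s before an EC80 dopamine addition, then read 180 s further.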
TRHR enhancer – qHTS for Small Molecule Agonists and Allosteric Enhancers of Human TRH Receptor: Primary Screen for Enhancers. Thyrotropin-releasing hormone receptor (Homo sapiens), P34981. TRHR cells, fluo-8 calcium fluorescence, EC20 TRH enhancement. enhancement, % at 2 µM. 360,000 compounds, 0.66% hits; in the data active = enhancement above about 30%; note: 0% is about no effect
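Enhancer read-out: after compound pinning and an initial kinetic agonist-mode read, an EC20 of TRH (10 nM final) was injected and fluo-8 calcium signal (Ex 480/Em 530) followed at 1 s/cycle for 100 cycles in TRHR-expressing cells.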
D1 PAM – Potentiators of Human D1 Dopamine Receptor: qHTS; HEK293 TREx D1 cells, calcium flux, dopamine EC20 potentiation; potentiation, % at 10 µM; 360,000 compounds, 0.036% hits; in the data active = potentiation above about 30%; note: 0% is about no effect
Starred values were filed as active, the others as inactive. Hits are enriched below; roughly 4.7% of the tested compounds scored in any of these assays. Cut-off read from the data, not from the text of the source, unless noted: active = activation above about 30%; inactive = the rest.

What do the screens show for `O=C(NCc1ccco1)C1CCN(C(=O)c2cc3sccc3n2Cc2ccc(Cl)cc2)CC1`?
D1 ag: 5; TRHR agonist: 1; D1 antagonist: 5; TRHR enhancer: -4; D1 PAM: -1

How did CCOc1ccc(NC(=O)C2CCN(C(=O)NC3CCCCC3)CC2)cc1 do in these assays?
D1 ag: -1; TRHR agonist: 0; D1 antagonist: -35*; TRHR enhancer: 6; D1 PAM: 4

What do the screens show for `O=C(COc1ccccc1)Nc1c(C(=O)N2CCC(N3CCCCC3)CC2)oc2ccccc12`?
D1 ag: 3; TRHR agonist: 0; D1 antagonist: 3; TRHR enhancer: 8; D1 PAM: -5

Results for COc1cc(OC)c(OC)cc1CN1CCCC(C(=O)c2ccc3c(c2)OCO3)C1 (stereo unspecified) ?
D1 ag: 1; TRHR agonist: -2; D1 antagonist: -10; TRHR enhancer: -5; D1 PAM: -5

Results for CCN(CC)C(=O)c1c(-c2ccccc2)oc2ccc(O)cc12 ?
D1 ag: 1; TRHR agonist: 0; D1 antagonist: -31*; TRHR enhancer: 5; D1 PAM: -3

Results for O=C(Cn1c(=O)oc2cc(Cl)ccc21)Nc1cccc(C(F)(F)F)c1 ?
D1 ag: 27; TRHR agonist: 0; D1 antagonist: -47*; TRHR enhancer: -1; D1 PAM: -7

How did CC(C)CC(=O)NCC1(N(C)C)CCCCC1 do in these assays?
D1 ag: 0; TRHR agonist: 1; D1 antagonist: 0; TRHR enhancer: 1; D1 PAM: 0

How did CCn1cc([N+](=O)[O-])c(C(=O)Nc2ccc3c(c2)OCCO3)n1 do in these assays?
D1 ag: 0; TRHR agonist: -1; D1 antagonist: -75*; TRHR enhancer: -15; D1 PAM: -7

What do the screens show for `O=C(CN1C(=O)CCc2cc(Br)ccc21)Nc1ccc(OC(F)(F)F)cc1`?
D1 ag: 1; TRHR agonist: 1; D1 antagonist: 3; TRHR enhancer: 7; D1 PAM: 0

Results for COc1ccc(/C=C/C(=O)OCC(=O)Nc2cccc(C(C)=O)c2)cc1 ?
D1 ag: 5; TRHR agonist: 0; D1 antagonist: 2; TRHR enhancer: 37*; D1 PAM: 11

How did Cc1ccccc1CS(=O)(=O)CCC(=O)NCc1ccc(F)cc1Cl do in these assays?
D1 ag: 6; TRHR agonist: -1; D1 antagonist: 0; TRHR enhancer: -4; D1 PAM: 0

What do the screens show for `COc1ccc(NS(=O)(=O)c2ccc3c(c2)NC(=O)CCS3)cc1Cl`?
D1 ag: 5; TRHR agonist: 0; D1 antagonist: -39*; TRHR enhancer: 3; D1 PAM: 4

Results for CCOC(=O)c1ccc(NC(=O)Cn2cnc3sc(C(=O)OCC)c(C)c3c2=O)cc1 ?
D1 ag: 2; TRHR agonist: 0; D1 antagonist: -8; TRHR enhancer: -2; D1 PAM: 2

How did CCn1ncc(C2=NOC(C(=O)Nc3cnn(C45CC6CC(CC(C6)C4)C5)c3)C2)c1C (stereo unspecified) do in these assays?
D1 ag: 34*; TRHR agonist: 2; D1 antagonist: -25; TRHR enhancer: 4; D1 PAM: -4

Results for COc1ccccc1Cc1nc2ccccc2nc1SCC(=O)N1CCCCC1 ?
D1 ag: 1; TRHR agonist: 0; D1 antagonist: -2; TRHR enhancer: 4; D1 PAM: -2

How did Cc1ccc(CNC(=O)C2CCN(S(=O)(=O)Cc3ccccc3)CC2)cc1 do in these assays?
D1 ag: 2; TRHR agonist: 0; D1 antagonist: -1; TRHR enhancer: 0; D1 PAM: -3

Results for COc1cc(C(C)=O)ccc1OCC(O)CN1CCN(c2ccc(C)cc2C)CC1 (stereo unspecified) ?
D1 ag: 3; TRHR agonist: 0; D1 antagonist: -39*; TRHR enhancer: 4; D1 PAM: -1

How did Fc1ccc(-c2nc(Nc3cccc(C(F)(F)F)c3)nc3c2COc2ccccc2-3)cc1 do in these assays?
D1 ag: 29; TRHR agonist: 7; D1 antagonist: 3; TRHR enhancer: -4; D1 PAM: -2

What do the screens show for `O=C(COc1ccc(C(=O)NCc2cccnc2)cc1)Nc1cccc(C(F)(F)F)c1`?
D1 ag: 12; TRHR agonist: 0; D1 antagonist: -24; TRHR enhancer: 3; D1 PAM: -2

Results for COc1ccc(-c2ccc3c(N)c(C(=O)Nc4ccc(C)cc4C)sc3n2)cc1OC ?
D1 ag: 2; TRHR agonist: 1; D1 antagonist: -10; TRHR enhancer: 0; D1 PAM: -8

Results for COc1cccc(N/C(SCc2ccccc2F)=C(/C#N)C(=O)NCc2cccs2)c1 ?
D1 ag: 34*; TRHR agonist: 2; D1 antagonist: -40*; TRHR enhancer: -3; D1 PAM: -3

How did Cc1ccc(-n2ncc3c(NCCCn4ccnc4)ncnc32)cc1C do in these assays?
D1 ag: -4; TRHR agonist: 0; D1 antagonist: -60*; TRHR enhancer: 2; D1 PAM: -3

How did C/C=N/NC(=O)CCNC(=O)c1ccccc1 do in these assays?
D1 ag: 1; TRHR agonist: -1; D1 antagonist: -7; TRHR enhancer: 33*; D1 PAM: -5

What do the screens show for `CC(C)(C)CN1CCN(Cc2cc3ccccc3[nH]2)CC1CCO` (stereo unspecified)?
D1 ag: 3; TRHR agonist: 0; D1 antagonist: 17; TRHR enhancer: 2; D1 PAM: -7

What do the screens show for `CN1CCN(C2=CC3=CC(=C(C#N)C#N)CCC3CC2)CC1` (stereo unspecified)?
D1 ag: 723*; TRHR agonist: 315*; D1 antagonist: 13; TRHR enhancer: 17; D1 PAM: 37*

What do the screens show for `c1ccc(CCn2c(SCc3ccccc3)nnc2-c2ccncc2)cc1`?
D1 ag: 35*; TRHR agonist: 0; D1 antagonist: -5; TRHR enhancer: 10; D1 PAM: -3

Results for C=CCNC(=S)NNC(=O)c1ccccc1 ?
D1 ag: 6; TRHR agonist: 0; D1 antagonist: 11; TRHR enhancer: 39*; D1 PAM: -3
